Measurements as given in PubChem BioAssay AID1159580 (chemical genetic matrix, 2015).
The whole screen tested about 5,500 compounds, of which about 2,000 (36%) were called active. Roughly 18% stayed inconclusive and do not appear here. Cut-off read from the data, not from the text of the source: active = normalized growth mostly below about 0.91 (no sharp cut-off); inconclusive = no clear call, values can overlap the other calls; inactive = mostly above about 0.92. This is one part of the list.

Assay: chemical genetic growth profiling, strain panel (AID 1159580);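 note: tested at 20 µM; growth read once vehicle control cultures reached saturation at 30 °C; 1 = growth at the plate median or of vehicle wells; lower values mean less growth of the strain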
Conditions: S. cerevisiae deletion strains, growth OD
[1] = locus YMR263W, strain SAP30, active compounds read low
[2] = locus YNL153C, strain GIM3, active compounds read low
[3] = locus YPL055C, strain LGE1, active compounds read low
[4] = locus YDL101C, strain DUN1, active compounds read low
[5] = locus YHR030C, strain SLT2, active compounds read low

Measured: normalized growth

COc1ccc(-c2ccc(N)[n+](CCCC(=O)O)n2)cc1
inactive: locus YAL040C, strain CLN3, active compounds read low 1.05 | locus YCL061C, strain MRC1 (second series), active compounds read low 1 | locus YDR363W, strain ESC2, active compounds read low 1.01 | locus YER002W, strain NOP16, active compounds read low 0.993 | [1] 1.01 | locus YMR307W, strain GAS1, active compounds read low 1.01 | [2] 1.03 | locus YNL175C, strain NOP13, active compounds read low 1 | locus YNL197C, strain WHI3, active compounds read low 1.01 | locus YNL224C, strain SQS1, active compounds read low 1.01 | locus YOR083W, strain WHI5 (second series), active compounds read low 1.02 | [3] 1.01

COc1ccc(/C(C)=N\NC2=NCCCN2)cc1
inactive: locus YAL013W, strain DEP1, active compounds read low 1 | locus YBR229C, strain ROT2, active compounds read low 1.01 | locus YCL061C, strain MRC1, active compounds read low 1 | [4] 1.03 | locus YDR150W, strain NUM1, active compounds read low 0.999 | locus YEL061C, strain CIN8, active compounds read low 0.991 | locus YGR078C, strain PAC10, active compounds read low 1 | [5] 0.987 | locus YHR087W, strain rtc3, active compounds read low 0.993 | locus YJL187C, strain SWE1, active compounds read low 1.01 | locus YJR043C, strain POL32, active compounds read low 0.998 | locus YJR075W, strain HOC1, active compounds read low 0.986 | locus YKL190W, strain CNB1, active compounds read low 0.973 | locus YLR039C, strain RIC1, active compounds read low 0.957 | locus YLR058C, strain SHM2 (second series), active compounds read low 0.991 | locus YLR085C, strain ARP6, active compounds read low 0.982 | locus YLR262C, strain YPT6, active compounds read low 0.978 | locus YML094W, strain GIM5, active compounds read low 1.08 | locus YMR219W, strain ESC1, active compounds read low 0.997 | [1] 1 | [2] 1.01 | locus YNL298W, strain CLA4 (second series), active compounds read low 0.966 | locus YNL322C, strain KRE1, active compounds read low 1 | locus YNR030W, strain Alg12, active compounds read low 0.993 | [3] 1.01 | locus YPL241C, strain CIN2, active compounds read low 1.03 | locus YPR135W, strain CTF4, active compounds read low 1.04

CCCCCc1ccc(-c2nc(SCC(C)=O)n[nH]2)cc1
inactive: locus YAR019C, strain CDC15, active compounds read low 0.933 | locus YBL105C, strain PKC1, active compounds read low 0.95 | locus YBR135W, strain CKS1, active compounds read low 0.959 | locus YBR136W, strain MEC1, active compounds read low 0.948 | locus YBR160W, strain CDC28, active compounds read low 0.947 | locus YDL017W, strain CDC7, active compounds read low 0.957 | locus YDL028C, strain MPS1, active compounds read low 0.932 | [4] 0.956 | locus YDL108W, strain KIN28, active compounds read low 0.949 | locus YDL132W, strain cdc53, active compounds read low 0.971 | locus YDL214C, strain PRR2, active compounds read low 0.835 | locus YDR052C, strain DBF4, active compounds read low 0.97 | locus YDR054C, strain cdc34, active compounds read low 0.922 | locus YDR226W, strain ADK1, active compounds read low 0.942 | locus YDR477W, strain SNF1, active compounds read low 0.773 | locus YER123W, strain YCK3, active compounds read low 0.761 | locus YER133W, strain GLC7, active compounds read low 0.838 | locus YFL009W, strain cdc4, active compounds read low 0.926 | locus YFL029C, strain CAK1, active compounds read low 0.938 | locus YFR003C, strain YPI1, active compounds read low 0.96 | locus YFR019W, strain FAB1, active compounds read low 0.885 | locus YFR028C, strain CDC14, active compounds read low 0.962 | locus YGR040W, strain KSS1, active compounds read low 0.748 | locus YGR052W, strain FMP48, active compounds read low 0.734 | locus YGR092W, strain DBF2, active compounds read low 0.662 | locus YHR079C, strain IRE1, active compounds read low 0.636 | locus YHR082C, strain KSP1, active compounds read low 0.825 | locus YHR205W, strain SCH9, active compounds read low 0.799 | locus YIL147C, strain SLN1, active compounds read low 0.937 | locus YJL095W, strain BCK1, active compounds read low 0.658 | locus YJL128C, strain PBS2, active compounds read low 0.846 | locus YJL157C, strain FAR1, active compounds read low 0.85 | locus YJR016C, strain ILV3, active compounds read low 0.953 | locus YJR066W, strain TOR1 (second series), active compounds read low 0.73 | locus YJR066W, strain TOR1, active compounds read low 0.721 | locus YKL067W, strain YNK1, active compounds read low 0.831 | locus YKL193C, strain SDS22, active compounds read low 0.95 | locus YKL203C, strain TOR2, active compounds read low 0.875 | locus YLR133W, strain CKI1, active compounds read low 0.86 | locus YLR403W, strain SFP1, active compounds read low 0.829 | locus YML070W, strain DAK1, active compounds read low 0.784 | locus YMR001C, strain CDC5, active compounds read low 0.94 | locus YMR205C, strain PFK2 (second series), active compounds read low 0.864 | locus YMR277W, strain FCP1, active compounds read low 0.932 | locus YNL006W, strain LST8, active compounds read low 0.947 | locus YNL020C, strain ARK1, active compounds read low 0.856 | locus YNL161W, strain CBK1, active compounds read low 0.958 | locus YNL183C, strain NPR1, active compounds read low 0.767 | locus YNL207W, strain RIO2, active compounds read low 0.947 | locus YNL222W, strain SSU72, active compounds read low 0.948 | locus YNL307C, strain MCK1 (second series), active compounds read low 0.826 | locus YOL078W, strain AVO1, active compounds read low 0.963 | locus YOL136C, strain PFK27, active compounds read low 0.82 | locus YOR061W, strain CKA2, active compounds read low 0.8 | locus YOR119C, strain RIO1, active compounds read low 0.779 | locus YOR231W, strain MKK1, active compounds read low 0.661 | locus YOR329C, strain SCD5, active compounds read low 0.949 | locus YPL031C, strain PHO85, active compounds read low 0.749 | locus YPL153C, strain RAD53, active compounds read low 0.688 | locus YPL204W, strain HRR25, active compounds read low 0.702 | locus YPL209C, strain IPL1, active compounds read low 0.96 | locus YPR025C, strain CCL1, active compounds read low 0.954 | locus YPR106W, strain ISR1, active compounds read low 0.928 | locus YPR111W, strain DBF20, active compounds read low 0.913 | strain NNK1, active compounds read low 0.934 | strain TSCII, active compounds read low 0.936
active: [5] 0.565 | locus YKL048C, strain ELM1, active compounds read low 0.688 | locus YKL101W, strain HSL1, active compounds read low 0.714 | locus YLR113W, strain HOG1, active compounds read low 0.585 | locus YPL256C, strain CLN2, active compounds read low 0.6
